The results in this text go back to PubChem BioAssay (NCI).

About 83,000 compounds went through this panel and 20% of them were active in at least one assay; those are over-represented in the sample as a whole.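 Treatment: one concentration, 48 hours, 96-well format. Scoring: percent growth, with anything below 10 considered active.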 Unmarked numbers belong to inactive results. Activity calls are given as the source filed them.

Common to all, as to test: NCI-60 one-dose screen, 48 h (100 = growth as untreated, 0 = no growth, -100 = all killed)
One experiment relates to NCI-H23 lung. Particulars: 10 µM.
In a further experiment the test system is A549/ATCC NSCLC. Particulars: 10 µM.
The subject of another experiment is K-562 leukemia. Conditions: 10 µM.
The subject of the next experiment is MDA-MB-231 breast. Conditions: 10 µM.
Another experiment relates to SNB-75 CNS. Particulars: 10 µM.
The next experiment deals with PC-3 prostate. Conditions: 10 µM.
The test system of a further experiment is SK-MEL-28 melanoma. Conditions: 10 µM.
The subject of the next experiment is UO-31 renal. Conditions: 10 µM.
In the next experiment the test system is CAKI-1 renal. Conditions: 10 µM.
The test system of a further experiment is MOLT-4 leukemia. Particulars: 10 µM.
The next experiment concerns SR leukemia. Particulars: 10 µM.
The subject of a further experiment is OVCAR-3 ovarian. Conditions: 10 µM.
The next experiment has as its system HS 578T breast. Conditions: 10 µM.
In a further experiment the test system is SW-620 colon. Conditions: 10 µM.
A further experiment relates to HCC-2998 colon. Particulars: 10 µM.
In a further experiment the test system is KM12 colon. Conditions: 10 µM.
In the next experiment the test system is MDA-MB-468 breast. Particulars: 10 µM unless noted.
In a further experiment the test system is LOX IMVI melanoma. Particulars: 10 µM.
The subject of the next experiment is ACHN renal. Conditions: 10 µM.
A further experiment relates to BT-549 breast. Particulars: 10 µM.

In the case of `CCOP(=O)(OCC)C(NC(C)=O)C(=O)SCCN` (stereo not drawn), the growth is 101% in the experiment on NCI-H23 lung; 107% in the experiment with A549/ATCC NSCLC; 100% in the experiment with K-562 leukemia; 99.2% in the experiment with MDA-MB-231 breast; 99.1% in the experiment with SNB-75 CNS; 116% in the experiment with PC-3 prostate. Besides, the growth with SK-MEL-28 melanoma is 108%; in the experiment on UO-31 renal, 81%; with CAKI-1 renal, 101%; in the experiment with MOLT-4 leukemia, 105%; in the experiment with SR leukemia, 98.4%; with OVCAR-3 ovarian it was 147%. The growth with HS 578T breast was 100%; in the experiment with SW-620 colon, 112%; in the experiment on HCC-2998 colon, 104%; in the experiment on KM12 colon, 112%; in the experiment with MDA-MB-468 breast it was 124%.

Take `Cc1ccc2[nH]c(=S)n(-c3ccc(F)cc3)c(=O)c2c1`: the growth is 98.7% in the experiment on NCI-H23 lung; 100% with A549/ATCC NSCLC; 96.6% in the experiment with K-562 leukemia; 93.1% with MDA-MB-231 breast; 100% in the experiment with SNB-75 CNS; 90% in the experiment with PC-3 prostate. Moreover, the growth was 92.7% with LOX IMVI melanoma; 101% in the experiment with ACHN renal; 97.3% with CAKI-1 renal; 106% in the experiment with MOLT-4 leukemia; 103% in the experiment with SR leukemia; 104% in the experiment on HS 578T breast. Further, the growth in the experiment on BT-549 breast is 93.7%; in the experiment with SW-620 colon, 102%; in the experiment on MDA-MB-468 breast it was 92.1%.

As for `C[C@H]1[C@H](OC(=O)CCC(=O)N(CCCc2cn(-c3ccc([N+](=O)[O-])cc3)nn2)CCNc2ccnc3cc(Cl)ccc23)O[C@@H]2OC3(C)CC[C@H]4[C@H](C)CC[C@@H]1[C@@]24OO3`, the growth in the experiment on NCI-H23 lung is 43.4%; in the experiment on A549/ATCC NSCLC it was 52.6%; in the experiment on K-562 leukemia, 8.36% (active); in the experiment with MDA-MB-231 breast, 50.2%; in the experiment with PC-3 prostate it was 41.2%; with SK-MEL-28 melanoma, 50.7%. The growth with UO-31 renal was 18.3%; in the experiment on MOLT-4 leukemia it was 2.71% (active); with SR leukemia it was -15.2% (active); in the experiment on HS 578T breast, 52.8%; in the experiment with SW-620 colon, 38%; with HCC-2998 colon it was 49.9%. For the same molecule, the growth with MDA-MB-468 breast is 31.2%.

For `O=C(/C=C/c1ccc(Cl)cc1Cl)c1nc2ccccc2n1Cc1ccc(Br)cc1`, the growth was 72.3% in the experiment on NCI-H23 lung; 86.5% in the experiment with A549/ATCC NSCLC; 53.5% with K-562 leukemia; 67.1% in the experiment with PC-3 prostate; 71.3% with ACHN renal; 65.1% in the experiment on CAKI-1 renal. The growth is 15.4% in the experiment on MOLT-4 leukemia; 14.4% in the experiment on SR leukemia; 68.4% with OVCAR-3 ovarian; 59.2% in the experiment on BT-549 breast; 82.7% with KM12 colon; 48.9% with MDA-MB-468 breast.

Turning to `CC(C)N=C([Se])NC(=O)c1cccs1`, the growth with NCI-H23 lung was -33.4% (active); in the experiment with A549/ATCC NSCLC it was 17.6%; in the experiment on K-562 leukemia, 71%; in the experiment with SK-MEL-28 melanoma, 60.2%; with ACHN renal, 47.2%; in the experiment with MOLT-4 leukemia it was 15.4%. Also, the growth with SR leukemia was 2.39% (active); with OVCAR-3 ovarian, 66.3%; in the experiment on HCC-2998 colon, 27.6%; in the experiment with KM12 colon, 16.7%; in the experiment with MDA-MB-468 breast, 64.4%.

With `C[C@H]1[C@H](OC(=O)CCC(=O)Nc2cnccn2)O[C@@H]2OC3(C)CC[C@H]4[C@H](C)CC[C@@H]1[C@@]24OO3`, the growth with NCI-H23 lung was 25.9%; in the experiment on K-562 leukemia, 14.9%; in the experiment on MDA-MB-231 breast, 83.7%; in the experiment on PC-3 prostate, 36.6%; in the experiment with LOX IMVI melanoma, -72.9% (active); with SK-MEL-28 melanoma it was 39.7%. For the same molecule, the growth is 42.8% in the experiment with CAKI-1 renal; 27.6% in the experiment on MOLT-4 leukemia; 4.95% (active) with SR leukemia; 29.2% in the experiment on HS 578T breast; 21.8% in the experiment on SW-620 colon; 63.5% in the experiment on HCC-2998 colon. For the same molecule, the growth in the experiment on MDA-MB-468 breast is 50.7%.

Turning to `COc1cc2cc(C(=O)N3C[C@@H](CCl)c4c3cc(OC(=O)N3CCN(C(=O)CCC(=O)N5CCN(C)CC5)[C@@H]5CSSC[C@@H]53)c3ccccc43)[nH]c2c(OC)c1OC`, the growth in the experiment with NCI-H23 lung was -93% (active); with K-562 leukemia, -17.8% (active); in the experiment with MDA-MB-231 breast it was -94.2% (active); with SNB-75 CNS it was -90.1% (active); with PC-3 prostate, -10.5% (active); with ACHN renal, -31.6% (active). Besides, the growth in the experiment with MOLT-4 leukemia is 0.371% (active); in the experiment on SR leukemia, -12.9% (active); with OVCAR-3 ovarian, 16.4%; in the experiment on HS 578T breast it was -15.6% (active); in the experiment on SW-620 colon it was -23.4% (active); with KM12 colon, -74.6% (active). Moreover, the growth with MDA-MB-468 breast is -91.5% (active).

`COc1cc2cc(C(=O)N3C[C@@H](CCl)c4c3cc(OC(=O)N3CCN(C)[C@@H]5CSSC[C@H]53)c3ccccc43)[nH]c2c(OC)c1OC`: the growth in the experiment on NCI-H23 lung is -80.6% (active); with K-562 leukemia, -6.55% (active); with MDA-MB-231 breast, -51.3% (active); with SNB-75 CNS, -74.3% (active); in the experiment on ACHN renal, -31.2% (active); in the experiment with MOLT-4 leukemia, -27.3% (active). Moreover, the growth was -13.9% (active) in the experiment on SR leukemia; -9.08% (active) in the experiment with OVCAR-3 ovarian; -36% (active) with HS 578T breast; -9.04% (active) with SW-620 colon; -86.3% (active) in the experiment on MDA-MB-468 breast.

On to `CC[C@@]12CC(C(=O)OC)=C3Nc4cc5c(cc4[C@@]34CCN(C[C@H]3O[C@H]31)[C@@H]24)[C@@H]1[C@H](O5)[C@@H](O)[C@@]2(CC)CC(C(=O)OC)=C3Nc4cc(OC)ccc4[C@@]34CCN1[C@@H]24`, for which the growth with NCI-H23 lung was 1.41% (active); in the experiment with K-562 leukemia, 2.66% (active); in the experiment on MDA-MB-231 breast it was 18%; with SNB-75 CNS, -4.82% (active); in the experiment with SK-MEL-28 melanoma, 27.1%; in the experiment on UO-31 renal, 10.1%. Besides, the growth is 17.8% with ACHN renal; -4.22% (active) with MOLT-4 leukemia; -16.2% (active) in the experiment with SR leukemia; -6.21% (active) in the experiment with HS 578T breast; 16.3% in the experiment on SW-620 colon; 10.2% in the experiment on KM12 colon. Also, the growth in the experiment on MDA-MB-468 breast was -56.3% (active).

Turning to `C[C@H]1[C@H](OC(=O)CCC(=O)N(CCCc2cn(-c3ccc(CN4CCOCC4)cc3)nn2)CCNc2ccnc3cc(Cl)ccc23)O[C@@H]2OC3(C)CC[C@H]4[C@H](C)CC[C@@H]1[C@@]24OO3`, the growth was 45.3% in the experiment on NCI-H23 lung; 4.56% (active) in the experiment with K-562 leukemia; 42.5% in the experiment with MDA-MB-231 breast; 38.7% in the experiment on SNB-75 CNS; 29.2% in the experiment with PC-3 prostate; 7.19% (active) with LOX IMVI melanoma. For the same molecule, the growth is -69.3% (active) in the experiment with SK-MEL-28 melanoma; 21.4% with CAKI-1 renal; -4.26% (active) in the experiment on MOLT-4 leukemia; -17.8% (active) with SR leukemia; 38.3% with OVCAR-3 ovarian; 9.17% (active) in the experiment with HS 578T breast. For the same molecule, the growth was 5.43% (active) in the experiment with BT-549 breast, 25.5% with SW-620 colon and 29% in the experiment on MDA-MB-468 breast.
